Measurements: PubChem BioAssay
Where “and” joins values, the source holds several entries; their conditions need not be identical. Equal values may be shown once. Records with an inconclusive call do not appear. Some structures have more than one record in an assay (separate samples or runs), and their calls can disagree. Calls of active or inactive are those of the source.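 How the source made its calls, unless noted: active means normalized viability below 100% at a tested concentration; inactive means the rest.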

Columns and labels:
[1] = drug combination growth inhibition, ovarian cancer – cell-based, oncology-focused library, rucaparib conditional, profiling panel (AID 1508598); conditions: patient-derived ovarian cancer cells, CellTiter-Glo viability, 144 h, stronger effect = lower value
[2] = Wnt pathway potentiators raising nuclear beta-catenin – imaging, WNT3A-conditioned medium, mouse C2C12, NPC library, primary screen (AID 1117326; in the data active means nuclear beta-catenin stimulation mostly above about 4.2%, no sharp cut-off; inactive means mostly below about 10%); conditions: stronger effect = higher value
[3] = stimulators of insulin release from INS-1E, primary screen, cell-based, 5 mM glucose, NPC library (AID 1117329;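 active means compound raises insulin release from rat beta cells at 5 mM glucose, no numeric limit stated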); conditions: rat INS-1E insulin secretion, at 10 µM, stronger effect = higher value
[4] = growth inhibition of GSK3B-pretreated HCT116 cells – cell-based, CellTiter-Glo, 0.2 to 20 µM (AID 1117336;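 active means compounds lowering colon cancer cell viability after pretreatment blocking the GSK3B kinase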); conditions: HCT116 viability after GSK3B inhibitor, at 20 µM, stronger effect = higher value
[5] = inhibition of endothelial tube formation, primary screen, imaging, VEGF stimulated, CD31 staining, tube area, NPC library (AID 1117340;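 active means compound that reduces growth-factor-driven endothelial tube area in a mixed cell culture, no cutoff stated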); conditions: VEGF-stimulated ADSC/ECFC co-culture, at 10 µM, stronger effect = higher value
[6] = GLP1 release stimulators, primary, NCI-H716, NPC library (AID 1117341;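 active means compound raises GLP1 secretion from the human gut endocrine cells, with no numeric limit stated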); conditions: NCI-H716 cells, at 10 µM, stronger effect = higher value
[7] = HCT116 colon cancer cell growth inhibition, primary screen, CellTiter-Glo luminescence, NPC library (AID 1117342;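 active means compounds that lower survival of HCT116 colon cancer cells in the luminescence readout, no numeric limit stated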); conditions: at 20 µM (top of the series)
[8] = reduced SW480 viability measured with CellTiter-Glo, NPC library, primary (AID 1117343;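 active means compounds that lower viability of the colon cancer cells in the luminescence readout, with no numeric limit stated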); conditions: CellTiter-Glo luminescence; at 20 µM (top of the series) unless noted
[9] = NPC library primary testing for decreased DLD-1 cell viability via CellTiter-Glo (AID 1117346;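 active means compounds that lower survival of DLD-1 colon cancer cells in the luminescence readout, no cutoff given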); conditions: DLD-1 viability, CellTiter-Glo luminescence; at 20 µM (top of the series)
[10] = viability loss in pontine glioma line – cell-based, JHH-DIPG-1, MIPE4.0, CellTiter-Glo, qHTS, dose response (AID 1347062; cut-off not given, nearly all actives have AC50 up to about 27 µM); conditions: JHH-DIPG-1 viability, CellTiter-Glo ATP luminescence
[11] = viability loss in pontine glioma line – cell-based, SU-DIPG-IV, MIPE4.0, CellTiter-Glo, qHTS, dose response (AID 1347063; cut-off not given, nearly all actives have AC50 up to about 30 µM;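 further: compound exposure lasted 48 hours before the viability readout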); conditions: CellTiter-Glo ATP luminescence
[12] = growth inhibition of DIPG cells – cell-based, MIPE4.0 library, CellTiter-Glo luminescence, qHTS (AID 1347066; cut-off not given, nearly all actives have AC50 up to about 30 µM;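 further: cells exposed to compound for 48 hours before readout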); conditions: SU-DIPG-VI viability, CellTiter-Glo ATP luminescence
[13] = viability loss with induced miR-34 in A549 – imaging, A549 dox-inducible miR-34, nuclei and caspase counts, primary screen (AID 1347080;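 active means compounds whose cell count with miR-34 switched on is under 0.7 times the count with it off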); conditions: A549 miR-34 inducible, Hoechst nuclei count, 48 h
[14] = MELAS cybrid and Rieske KO viability enhancers – cell-based, MELAS cybrids, Rieske KO mouse fibroblasts, CellTiter-Glo, primary screen (AID 1508586;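 active means mean z-score across replicates of 1.96 or higher in either the MELAS or the Rieske mutant cell line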;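 further: z relative to plate mean and SD of compound and empty wells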); conditions: low glucose
[15] = galactose survival enhancers in mitochondrial complex I cybrids – cell-based, galactose medium, ATP luminescence, primary screen (AID 1645843;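 active means z-score of at least 1.8 in each of two replicates, scored against plate mean and spread of sample wells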;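 further: positive z means more ATP and so rescue of galactose-driven cybrid death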); conditions: complex I mutant cybrid cells, 72 h, stronger effect = higher value
[16] = viability loss in pontine glioma line – cell-based, SU-DIPG-XIII, MIPE4.0, CellTiter-Glo, qHTS, dose response (AID 1347061; cut-off not given, nearly all actives have AC50 up to about 37 µM;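 further: cells exposed to compound for 48 hours before readout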); conditions: CellTiter-Glo ATP luminescence
[17] = viability loss in pontine glioma line – cell-based, SU-DIPG-XXV, MIPE5.0, CellTiter-Glo, qHTS, dose response (AID 1347065; cut-off not given, nearly all actives have AC50 up to about 26 µM;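 further: cells exposed to compound for 48 hours before ATP readout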); conditions: CellTiter-Glo ATP luminescence
[18] = JHH-DIPG-1 glioma cell viability, MIPE5.0 library, CellTiter-Glo luminescence, qHTS (AID 1347067; cut-off not given, nearly all actives have AC50 up to about 26 µM;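 further: cells exposed to compound for 48 hours before readout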); conditions: JHH-DIPG-1 glioma viability, CellTiter-Glo ATP luminescence
[19] = growth inhibition of DIPG cells – cell-based, MIPE5.0 library, qHTS (AID 1347068; cut-off not given, nearly all actives have IC50 up to about 30 µM); conditions: SU-DIPG-XXV viability
[20] = P. berghei load reduction in hepatocytes – cell-based, HepG2, luciferase luminescence, HepG2 viability, primary screen (AID 624349; in the data active means parasite load remaining mostly below about 12%, no sharp cut-off; inactive means mostly above about 10%;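 further: 100% = mean of DMSO negative control wells on the same plate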); conditions: P. berghei liver stage in HepG2, luciferase luminescence, concentration not given here; parasite load remaining: stronger effect = lower value; viability: measured here: HepG2 viability without parasites
[21] = stronger effect = lower value, cell number ratio, induced over uninduced
[22] = measured here: relative caspase fold change +Dox/-Dox
[23] = measured here: total cells with miR-34 induction, stronger effect = lower value
[24] = measured here: total cells without miR-34 induction
[25] = MELAS cybrid survival, CellTiter-Glo 48 h, stronger effect = higher value
[26] = Rieske KO mouse fibroblast survival, CellTiter-Glo 72 h

COc1nc(N)nc2c1ncn2[C@@H]1O[C@H](CO)[C@@H](O)[C@@H]1O
active: viability ([1]; at 0.0781 µM, OCI-C5x cells, without rucaparib) 99.7% | viability ([1]; at 0.0781 µM, OCI-P5x cells, with rucaparib 20 µM, 100% = cells with rucaparib alone) 94.2% | viability ([1]; at 0.313 µM, OCI-C5x cells, without rucaparib) 90.4% | viability ([1]; at 0.313 µM, OCI-P5x cells, with rucaparib 20 µM, 100% = cells with rucaparib alone) 98% | viability ([1]; at 0.313 µM, OCI-P5x cells, without rucaparib) 97% | viability ([1]; at 1.25 µM, OCI-C5x cells, without rucaparib) 83.3% | viability ([1]; at 1.25 µM, OCI-P5x cells, with rucaparib 20 µM, 100% = cells with rucaparib alone) 90.5% | viability ([1]; at 1.25 µM, OCI-P5x cells, without rucaparib) 90.1% | viability ([1]; at 5 µM, OCI-C5x cells, with rucaparib 10 µM, 100% = cells with rucaparib alone) 92.9% | viability ([1]; at 5 µM, OCI-C5x cells, without rucaparib) 84.3% | viability ([1]; at 5 µM, OCI-P5x cells, with rucaparib 20 µM, 100% = cells with rucaparib alone) 80.3% | viability ([1]; at 5 µM, OCI-P5x cells, without rucaparib) 90%
inactive: viability ([1]; at 0.0195 µM, OCI-P5x cells, without rucaparib) 102% | viability ([1]; at 0.0781 µM, OCI-C5x cells, with rucaparib 10 µM, 100% = cells with rucaparib alone) 113% | viability ([1]; at 0.0781 µM, OCI-P5x cells, without rucaparib) 101% | viability ([1]; at 0.313 µM, OCI-C5x cells, with rucaparib 10 µM, 100% = cells with rucaparib alone) 101% | viability ([1]; at 1.25 µM, OCI-C5x cells, with rucaparib 10 µM, 100% = cells with rucaparib alone) 102%

O=C(OC1C[C@H]2CC[C@@H](C1)[N+]21CCCC1)C(O)(c1ccccc1)c1ccccc1 (stereo partly drawn)
0.689: z-score [14, 26]
0.872: fold change [13, 22]
10400: cell count [13, 23]
-2%: nuclear beta-catenin stimulation ([2]; stimulation, at 2 µM)
10200: cell count [13, 24]
inactive: nuclear beta-catenin stimulation ([2]; at 10 µM) -1.3% | insulin secretion stimulation [3] 1.3% | viability decrease [4] -50.2% | tube area decrease [5] 10.7% | GLP1 secretion stimulation [6] -3.1% | inhibition of viability [7] 7.13% | viability decrease (inhibition) [8] -11.6% | viability decrease (inhibition) [9] -9.1% | outcome [10] | outcome [11] | outcome [12] | fold change [13, 21] 1.02 | z-score [14, 25] -0.39

COc1cc(C(C)=O)ccc1OCCCN1CCC(c2noc3cc(F)ccc23)CC1
active: viability decrease [4] 66.1% | inhibition of viability [7] 80.7% | viability decrease (inhibition) [8] 100%
0.999 and 0.549: z-score [14, 26]
0.5%: nuclear beta-catenin stimulation ([2]; stimulation, at 2 µM)
7670 and 8090: cell count [13, 24]
0.354 and 0.917: fold change [13, 22]
inactive: nuclear beta-catenin stimulation ([2]; at 10 µM) 1.5% | insulin secretion stimulation [3] 3.8% | tube area decrease [5] 16.7% | GLP1 secretion stimulation [6] 6.5% | viability decrease (inhibition) [9] 33.5% | outcome [11] | fold change [13, 21] 0.893 and 0.919 | z-score [14, 25] -0.601 and -0.433 | z-score [15] -1.19
6850 and 7430: cell count [13, 23]

O=c1[nH]c(=O)n([C@H]2C[C@H](O)[C@@H](CO)O2)cc1C(F)(F)F
inactive: insulin secretion stimulation [3] 1.1% | GLP1 secretion stimulation [6] -3.2% | outcome [16] | outcome [10] | outcome [17] | outcome [12] | outcome [18] | outcome [19] | z-score [14, 25] 0.972
active: nuclear beta-catenin stimulation ([2]; at 10 µM) 44.5% | viability decrease [4] 84.6% | tube area decrease [5] 99.5% | inhibition of viability [7] 84% | viability decrease (inhibition) [8] 98.1% | viability decrease (inhibition) [9] 41.5%
39%: nuclear beta-catenin stimulation ([2]; stimulation, at 2 µM)
1.84: z-score [14, 26]

O=C(O)c1cccc(-c2noc(-c3ccccc3F)n2)c1
inactive: nuclear beta-catenin stimulation ([2]; at 10 µM) 2.5% | insulin secretion stimulation [3] 0% | viability decrease [4] 8.8% | tube area decrease [5] -5.7% | GLP1 secretion stimulation [6] 2.2% | inhibition of viability [7] 15.5% | viability decrease (inhibition) [8] 2.3% | viability decrease (inhibition) [9] -11% | outcome [16] | outcome [11] | outcome [12] | outcome [19] | fold change [13, 21] 0.927 | z-score [14, 25] -0.357
0.633: z-score [14, 26]
11000: cell count [13, 24]
0.71: fold change [13, 22]
4.8%: nuclear beta-catenin stimulation ([2]; stimulation, at 2 µM)
10200: cell count [13, 23]

CN1C[C@H]2c3ccccc3Oc3ccc(Cl)cc3[C@@H]2C1
-0.7%: nuclear beta-catenin stimulation ([2]; stimulation, at 2 µM)
0.408: z-score [14, 26]
active: viability decrease (inhibition) [8] 80.6%
inactive: nuclear beta-catenin stimulation ([2]; at 10 µM) 0.7% | insulin secretion stimulation [3] 9% | viability decrease [4] 30.4% | tube area decrease [5] 28.3% | GLP1 secretion stimulation [6] 4.4% | inhibition of viability [7] 39.3% | viability decrease (inhibition) [9] 34.3% | outcome [16] | outcome [10] | outcome [11] | outcome [12] | z-score [14, 25] 0.874

O=C(O)c1c(Cl)c(Cl)c(Cl)c(Cl)c1-c1c2cc(I)c(=O)c(I)c-2oc2c(I)c(O)c(I)cc12
inactive: nuclear beta-catenin stimulation ([2]; at 10 µM) -2.4% | insulin secretion stimulation [3] -1.2% | tube area decrease [5] 23.9% | GLP1 secretion stimulation [6] -4.3%
-0.6%: nuclear beta-catenin stimulation ([2]; stimulation, at 2 µM)
active: viability decrease [4] 96.7% | inhibition of viability [7] 91.6% | viability decrease (inhibition) [8] 90.7% | viability decrease (inhibition) [9] 73.4% | AC50 [16] 16.6 µM | AC50 [17] 3.32 µM | AC50 [18] 8.33 µM

O=C(O)c1nc(=O)[nH]c(=O)[nH]1
0.2%: nuclear beta-catenin stimulation ([2]; stimulation, at 2 µM)
inactive: nuclear beta-catenin stimulation ([2]; at 10 µM) 0.4% | insulin secretion stimulation [3] -2.5% | viability decrease [4] -8.95% | tube area decrease [5] -8.3% | GLP1 secretion stimulation [6] 0.9% | inhibition of viability [7] -17.1% | viability decrease (inhibition) [8] 29% | viability decrease (inhibition) [9] 12.8% | outcome [10] | outcome [11] | outcome [17] | outcome [12] | outcome [18] | outcome [19]

CCOC(=O)Nc1ccc(NCc2ccc(F)cc2)nc1N
inactive: nuclear beta-catenin stimulation ([2]; at 10 µM) 0.2% | insulin secretion stimulation [3] 1.9% | viability decrease [4] 5.6% | tube area decrease [5] -7.5% | GLP1 secretion stimulation [6] -1.1% | inhibition of viability [7] 18.8% | viability decrease (inhibition) [8] 1.7% | viability decrease (inhibition) [9] 8.6% | outcome [11] | outcome [12] | outcome [18] | fold change [13, 21] 1.05 and 0.965 | z-score [14, 25] -0.196 | z-score [15] 1.55
2.4%: nuclear beta-catenin stimulation ([2]; stimulation, at 2 µM)
9760 and 8410: cell count [13, 24]
-0.17: z-score [14, 26]
10200 and 8110: cell count [13, 23]
0.797 and 0.68: fold change [13, 22]

C[C@]12CC[C@@H]3c4ccc(O)cc4C[C@@H](CCCCCCCCCS(=O)CCCC(F)(F)C(F)(F)F)[C@H]3[C@@H]1CC[C@@H]2O (stereo partly drawn)
-0.225 and 1.88: z-score [14, 26]
inactive: parasite load remaining [20] 12.8% | nuclear beta-catenin stimulation ([2]; at 10 µM) 1% | insulin secretion stimulation [3] 5.1% | viability decrease [4] -4.5% | tube area decrease [5] 16.2% | GLP1 secretion stimulation [6] -2.7% | inhibition of viability [7] 49.8% | viability decrease (inhibition) [9] 18.9% | outcome [16] | outcome [10] | outcome [17] | outcome [12] | outcome [18] | outcome [19] | fold change [13, 21] 0.987 and 0.822 | z-score [14, 25] -1.54 and 0.0305
121%: viability [20]
7310 and 7580: cell count [13, 24]
0.4%: nuclear beta-catenin stimulation ([2]; stimulation, at 2 µM)
7220 and 6230: cell count [13, 23]
1.73 and 1.2: fold change [13, 22]
active: viability decrease (inhibition) [8] 54%
2.5 (active) and -0.155 (inactive): z-score [15]
